A selection: hits, their analogues and other compounds. The true share with any hit is near 4.6%.
TIM10 inh – growth inhibitors of isogenic TIM10 control yeast, primary screen, counter-screen for tim10-1 yeast inhibitor project, luminescence, uHTS; inhibition, % at 10 µM; actives 1.4% (n = 330,000); S. cerevisiae TIM10 strain growth, BacTiter-Glo luminescence, 24 h;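 active = inhibition of 40% or more at the single tested concentration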;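 also: wild-type TIM10 isogenic control strain grown at permissive 25 °C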
SKKanGAS inh – S. pyogenes SKKanGAS growth inhibitors in kanamycin, primary screen, streptokinase expression inhibitor project, SKKanGAS strain, BacTiter-Glo luminescence. AID 1662, 2009. actives 1.3% (n = 300,000). 6 h. inhibition, % at 7.5 µM;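 active = mean replicate score, as percent of positive control median, at least 50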;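 also: strain carries kanamycin resistance gene driven by streptokinase promoter and grows in 40 µg/ml kanamycin; loss of luminescence reflects streptokinase promoter inhibition or plain growth inhibition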
NALP3 yeast inh – NALP3 inflammasome inhibitors in reconstituted yeast, primary screen, luminescence, uHTS; actives 0.39% (n = 330,000); inhibition, % at 10 µM; Yeast reconstituted NLRP3/ASC/caspase-1, beta-gal luminescence, 24 h;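 active = inhibition of 50% or more; inactive = inhibition below 50%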
tim23-1 inh – growth inhibitors of tim23-1 mutant yeast, primary screen, luminescence, uHTS; actives 1.3% (n = 330,000); S. cerevisiae tim23-1 growth, BacTiter-Glo luminescence, 24 h; inhibition, % at 20 µM;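 active = growth inhibition of the mutant yeast at or above 50%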;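 also: temperature-sensitive mutant grown at 25 °C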
tim10-1 inh – growth inhibitors of tim10-1 mutant yeast, primary screen, luminescence, uHTS | actives 2.2% (n = 330,000) | inhibition, % at 20 µM | S. cerevisiae tim10-1 ts strain growth, BacTiter-Glo, 24 h | AID 463190, 2010;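 active = inhibition of at least 40%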;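 also: mutant grown at 25 °C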
PfHsp90 set2 – growth inhibition of PfHsp90-expressing yeast, primary screen, antimalarial PfHsp90 inhibitor project, S. cerevisiae, BacTiter-Glo luminescence, single point, set 2; inhibition, % at 9.4 µM; actives 0.32% (n = 310,000); BacTiter-Glo ATP, 48 h; yeast lacking PDR1 and PDR3 efflux regulators;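 active = every replicate shows inhibition above about 80%, whatever the replicate mean, limit read from the data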
tim10-1 confirm – growth inhibitors of tim10-1 mutant yeast, confirmation, single concentration, luminescence, S. cerevisiae; actives 56% (n = 7,400); inhibition, % at 20 µM; S. cerevisiae tim10-1 ts strain growth, BacTiter-Glo, 24 h; AID 463213, 2010; shares compounds with tim10-1 inh;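 active = inhibition of yeast growth at or above a set limit in either of two repeat tests at 20 µM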;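 also: tim10-1 mutant grown at permissive 25 °C to find synthetic lethal compounds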
Hits are given with their value; - = inactive; . = not tested or not shown.

SMILES | TIM10 inh | SKKanGAS inh | NALP3 yeast inh | tim23-1 inh | tim10-1 inh | PfHsp90 set2 | tim10-1 confirm
O=C(CN1CCCC1)N1c2ccccc2Sc2ccccc21 | - | - | - | - | - | . | .
CN(C)/N=C/C=C1\CCC/C(=C\c2ccc(F)c(F)c2)C1=O | - | - | - | - | 46 | - | 48
COc1ccccc1NC1CCCCC1NS(=O)(=O)c1ccc(C)cc1 (configuration not stated) | - | - | - | - | 48.0 | - | -
Cc1cccc(N=C2NC(=O)C(CO)(CO)S2)c1 | - | - | - | - | - | - | .
CC(C)(C)C1CCC(=O)N(CCC#N)CC1 (configuration not stated) | - | - | - | - | - | . | .
Cn1c(CCC(=O)Nc2cc(S(C)(=O)=O)ccc2Cl)nc2cc(S(=O)(=O)N3CCOCC3)ccc21 | - | - | - | - | - | . | .
FC(F)(F)c1cccc(N2CCN(c3ccc4nnc(-c5ccccc5)n4n3)CC2)c1 | - | - | - | - | 49 | - | -
COC(=O)c1cc(-c2ccc(OC)c(OC)c2)c2c(=O)[nH]c(=O)n(C)c2n1 | - | - | - | - | - | - | .
CN(C)S(=O)(=O)Oc1ccsc1C(=O)Nc1ccc(Cl)c(Cl)c1 | - | - | - | - | 44.3 | - | 36.5
O=C(COC(=O)c1ccccn1)Nc1ncc(C(F)(F)F)cc1Cl | - | - | - | - | - | - | .
COc1ccc(-c2nc(C)ncc2-c2ccccc2)c(O)c1 | - | - | - | - | 41.0 | - | -
CC(C)=CCC1=C(OCC(=O)O)C(=O)c2ccccc2C1=O | - | - | - | - | 51.5 | - | 43.6
Clc1ccc(-c2nnc3sc(-c4ccc(Br)o4)nn23)c(Cl)c1 | - | - | - | - | - | - | .
CC(=O)C1=C(C)N(Cc2ccccc2)C(=O)N[C@@H]1c1cccc(C(F)(F)F)c1 | - | - | - | - | 41 | - | -
Cc1nc2ccc(NC(=O)c3ccc(Cl)c(NC(=O)c4cccs4)c3)cc2s1 | - | - | - | - | - | - | .
O=c1[nH]c2ccc(Cl)cc2c(O)c1-c1ccccc1 | - | - | - | - | - | - | .
CC1(CCc2ccccc2)NC(=O)N(CC(=O)N2CCCCCC2)C1=O (configuration not stated) | - | - | - | - | - | . | .
O=S(=O)(c1cccc(C(F)(F)F)c1)N1CCN(CC(O)COCc2ccccc2)CC1 (configuration not stated) | - | . | - | - | - | - | .
O=C(/C=C1\NC2(CCCC2)Cc2ccccc21)C(=O)N/N=C/c1ccc(O)c(O)c1 | - | - | - | - | - | - | .
Cc1ccc(NC(=S)NCc2ccc(F)cc2)cc1 | - | - | - | - | - | - | .
O=C(N/N=C/c1ccc([N+](=O)[O-])o1)c1cc(-c2cccc(Br)c2)nc2ccccc12 | - | 98 | - | - | 44 | - | -
CCCCCc1ccc(-c2nnc(N)s2)cc1 | - | - | - | - | - | - | .
CN(C)S(=O)(=O)Oc1ccsc1C(=O)Nc1cccc(Cl)c1 | - | - | - | - | - | - | .
CCOc1ccc(C(=O)NC(C(=O)NCC(c2cccs2)N(C)C)C(C)C)cc1 (configuration not stated) | - | . | - | - | - | - | .
CCOC(=O)c1cnc2c(OC)cccc2c1N1CCN(c2ccccn2)CC1 | - | - | - | - | 48 | - | -
SMILES | TIM10 inh | SKKanGAS inh | NALP3 yeast inh | tim23-1 inh | tim10-1 inh | PfHsp90 set2 | tim10-1 confirm
CC(=O)Nc1ccc2c(c1)nc(C)n2-c1ccccc1 | - | - | - | - | - | - | .
COc1cccc(-c2nn(-c3ccc(C)cc3)cc2C(=O)N2CCN(C3CCS(=O)(=O)C3)CC2)c1 (configuration not stated) | - | . | - | - | - | - | .
CC(C)C(OC(=O)c1cc2sccc2n1C)C(=O)NCC1CCCO1 (configuration not stated) | - | - | - | - | - | - | .
CCOC(=O)c1sc2ncnc(NCc3ccco3)c2c1C | - | - | - | - | 47 | - | 35
Cc1cccc(Oc2coc3cc(O)ccc3c2=O)c1 | - | - | - | - | 47.8 | - | -
Cc1cc(N2CCC(C)CC2)n2nc(C)c(-c3ccccc3)c2n1 | - | - | - | - | - | - | .
O=C(Cc1ccc(S(=O)(=O)N2CCOCC2)s1)Nc1cc(Cl)ccc1Cl | - | . | - | - | 44.3 | - | 35.6
Cn1cccc1/C=C1\CCC/C(=C\c2cccn2C)C1=O | - | - | - | - | 49.8 | . | -
Cc1ccc(CNC(=O)c2ccc(NC(=O)C3=CSCCO3)cc2)cc1 | - | - | - | - | - | - | .
CC1=NN(c2ccccc2)C(=O)/C1=C/N(C)C | - | - | - | - | - | - | .
CSc1nc2c(c(-c3ccccc3)c1C#N)CCC2 | - | - | - | - | 47.8 | - | 32.5
O=C(COC(=O)c1ccc(O)cc1O)Nc1ccc2c(c1)OCCO2 | - | . | - | - | - | - | .
COc1cc(/C=N/O)ccc1Oc1ccc([N+](=O)[O-])cc1[N+](=O)[O-] | - | - | - | - | 43.6 | - | 38.4
Cc1sc2ncnc(SCC(=O)N3CCC(c4noc5ccc(F)cc45)CC3)c2c1C | - | - | - | - | 49.7 | - | -
S=C(NCC1CCCO1)NC1CCCC1 (configuration not stated) | - | - | - | - | - | - | .
CC(=O)N1CCc2ccc(S(=O)(=O)N3CCN(C)CC3)cc21 | - | - | - | - | - | - | .
Cc1ccc(-c2cc(C(=O)N3CCN(c4ccccc4O)CC3)c3ccccc3n2)o1 | - | - | - | - | - | - | .
CCCCNC(=S)N1CCn2cccc2C1c1ccccc1 (configuration not stated) | - | - | - | - | - | . | .
O=C(CNc1ccc2ccccc2c1)N/N=C/c1ccc([N+](=O)[O-])o1 | - | 83 | - | - | 47 | - | 41
O=[N+]([O-])/C(C(Cl)=C(Cl)Cl)=C(\Sc1ccccc1)N1CCCCC1 | - | - | - | - | 44 | - | 35

Source: PubChem BioAssay
